For eleven compounds, growth inhibition results are on record in PubChem BioAssay (NCI).

Values joined by “and” are separate entries in the source; they are usually repeats but may differ in a detail not shown here. Identical values can stand only once. Compounds without any hit were thinned out: in the full panel of roughly 79,000, 15% have a hit. A number with no mark means an inactive call. Active and inactive are the calls of the source. No stated cut-off is given here; in the data, active means growth inhibition above about 70%; inactive means the rest.

The nature of assay [1]: NCI Yeast Anticancer Drug Screen. Data for the mec2-1 strain (AID 157). To be noted: S. cerevisiae mec2-1 strain, stronger effect = higher value. An outline of the steps: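 Using mec2-1 yeast: add compound, measure growth, express inhibition versus vehicle-treated cultures.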
Assay [2] is described as follows: NCI Yeast Anticancer Drug Screen. Data for the sgs1 mgt1 strain (AID 161).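 Further: 0% = growth of cultures given vehicle only.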 To be noted: S. cerevisiae sgs1 mgt1 strain, stronger effect = higher value. An outline of the steps:
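This yeast growth screen uses a strain with defined DNA-repair lesions; compound-treated growth is compared with vehicle-treated growth.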

Assay [3] can be described thus: NCI Yeast Anticancer Drug Screen. Data for the cln2 rad14 strain (AID 165).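 Further: 0% = growth equal to vehicle treated cultures.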 To be noted: S. cerevisiae cln2 rad14 strain, stronger effect = higher value. An outline of the steps:
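Yeast strain cln2 rad14, bearing defects in cell cycle control and DNA repair, serves as the test system; values reflect growth inhibition compared with vehicle.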

Assay [4] can be described thus: NCI Yeast Anticancer Drug Screen. Data for the bub3 strain (AID 167). To be noted: S. cerevisiae bub3 mutant strain, stronger effect = higher value. In short, it runs like this: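 Part of a panel of yeast mutants defective in DNA damage repair or cell cycle regulation. Each strain is grown with compound, and inhibition is calculated relative to solvent-treated cultures.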
Assay [5] in a line: NCI Yeast Anticancer Drug Screen. Data for the mlh1 rad18 strain (AID 175). To be noted: S. cerevisiae mlh1 rad18 strain growth inhibition, stronger effect = higher value. An outline of the steps: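 Steps: expose repair-defective yeast to compound; measure growth; express inhibition against vehicle-treated controls.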
Assay [6] in a line: NCI Yeast Anticancer Drug Screen. Data for the rad50 strain (AID 155).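 Further: 0% = growth of vehicle-only cultures of the same strain.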 To be noted: S. cerevisiae rad50 strain growth inhibition, stronger effect = higher value. An outline of the steps:
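Cells are treated with compound, grown, and their growth is then scored against vehicle-only cultures of the same repair-deficient yeast strain.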

The mark [7] stands for this setting: at 5.0 µM (retest, dose inferred, filed as 0.5).
Where [8] appears, read: at 50.0 µM (retest, dose inferred, filed as 5.0).

For the compound `Cc1cccc(NC(=O)Oc2ccc(Cl)c3cccnc23)c1`, the growth inhibition in assay [1] (setting [7]) was 57%; in assay [1] (setting [8]), 99% (active); in assay [1] (at 50.0 µM) it was 88.7% (active); in assay [2] (setting [7]), 97% (active); in assay [2] (setting [8]), 99% (active); in assay [2] (at 50.0 µM), 91.8% (active). Moreover, the growth inhibition in assay [3] (setting [7]) is 95% (active); in assay [3] (setting [8]) it was 99% (active); in assay [3] (at 50.0 µM), 89.9% (active); in assay [4] (setting [7]), 82% (active); in assay [4] (setting [8]) it was 67%; in assay [4] (at 50.0 µM) it was 85.5% (active). For the same compound, the values for the growth inhibition in assay [5] (setting [7]), in assay [5] (setting [8]) and in assay [5] (at 50.0 µM) were 72% (active), 99% (active) and 88.8% (active), respectively.

With `Oc1ccc2ccccc2c1/C=N\Sc1ccccc1`, the growth inhibition in assay [1] (setting [7]) was 18%; in assay [1] (setting [8]), 99% (active); in assay [1] (at 50.0 µM), 99.3% (active); in assay [2] (setting [7]) it was 15%; in assay [2] (setting [8]), 99% (active); in assay [2] (at 50.0 µM), 98.5% (active). Moreover, the growth inhibition in assay [3] (setting [7]) was 7%; in assay [3] (setting [8]) it was 99% (active); in assay [3] (at 50.0 µM) it was 41%; in assay [4] (setting [7]) it was -2%; in assay [4] (setting [8]), 99% (active); in assay [4] (at 50.0 µM), 98.1% (active). Also, the growth inhibition was 6% in assay [5] (setting [7]), 99% (active) in assay [5] (setting [8]) and 99% (active) in assay [5] (at 50.0 µM).

As for `CCCCCOCC(=O)OC`, the growth inhibition in assay [6] (setting [7]) is -1%; in assay [6] (setting [8]), 13%; in assay [6] (at 50.0 µM) it was -1.9%; in assay [1] (setting [7]), 0%; in assay [1] (setting [8]), 5%; in assay [1] (at 50.0 µM), -11.6%. Further, the growth inhibition in assay [2] (setting [7]) was -1%; in assay [2] (setting [8]) it was 5%; in assay [2] (at 50.0 µM) it was -16.2%; in assay [4] (setting [7]), 0%; in assay [4] (setting [8]), 7%; in assay [4] (at 50.0 µM) it was -1.3%. Moreover, the results for the growth inhibition in assay [5] (setting [7]), in assay [5] (setting [8]) and in assay [5] (at 50.0 µM) were 2%, 7% and -15.1%, respectively.

As for `CC(=O)OCC(OC(C)=O)C(OC(C)=O)C(OC(C)=O)C(COC(C)=O)OC(C)=O` (stereo unspecified), the growth inhibition in assay [6] (at 50.0 µM) was -27.2% and -22.9% and -9.4%; in assay [1] (at 50.0 µM) it was 9.3% and -7.9% and -11.8%; in assay [2] (at 50.0 µM) it was 3.45% and 10.6% and -10.8%; in assay [3] (at 50.0 µM), -30.3% and -21.9% and -0.1%; in assay [4] (at 50.0 µM), 0.95% and -9.35% and 14.6%; in assay [5] (at 50.0 µM), -24.4% and 7.9% and 2.5%.

With `CCCN(CCC)C(=O)c1cccc2ccccc12`, the growth inhibition in assay [1] (setting [7]) is 4%; in assay [1] (setting [8]), 6%; in assay [1] (at 50.0 µM), -19.1%; in assay [2] (setting [7]) it was 1%; in assay [2] (setting [8]) it was 9%; in assay [2] (at 50.0 µM), 44.5%. Moreover, the growth inhibition is 3% in assay [3] (setting [7]); 22% in assay [3] (setting [8]); -1.9% in assay [3] (at 50.0 µM); 6% in assay [4] (setting [7]); 28% in assay [4] (setting [8]); 27.2% in assay [4] (at 50.0 µM). Moreover, the results for the growth inhibition in assay [5] (setting [7]), in assay [5] (setting [8]) and in assay [5] (at 50.0 µM) were 6%, 7% and 7.5%, respectively.

Consider `C(/C=C/CC=Nc1ccccc1)=Nc1ccccc1`, for which the growth inhibition in assay [6] (setting [7]) was 3%; in assay [6] (setting [8]), 4%; in assay [6] (at 50.0 µM), 4.4%; in assay [1] (setting [7]) it was 2%; in assay [1] (setting [8]) it was 3%; in assay [1] (at 50.0 µM) it was 30.6%. The growth inhibition is -4% in assay [3] (setting [7]); -4% in assay [3] (setting [8]); 42.2% in assay [3] (at 50.0 µM); -4% in assay [4] (setting [7]); -3% in assay [4] (setting [8]); -7.75% in assay [4] (at 50.0 µM). Also, the growth inhibition is 7% in assay [5] (setting [7]), 3% in assay [5] (setting [8]) and -29.7% in assay [5] (at 50.0 µM).

With `c1ccc2cc3nc4ccccc4nc3cc2c1`, the growth inhibition in assay [1] (setting [7]) was 21%; in assay [1] (setting [8]), 38%; in assay [1] (at 50.0 µM) it was 51.4%; in assay [2] (setting [7]), 13%; in assay [2] (setting [8]), 22%; in assay [2] (at 50.0 µM) it was 20.9%. Moreover, the growth inhibition is 15% in assay [3] (setting [7]); 38% in assay [3] (setting [8]); 70.1% (active) in assay [3] (at 50.0 µM); 42% in assay [4] (setting [7]); 57% in assay [4] (setting [8]); 68.3% in assay [4] (at 50.0 µM). Moreover, the growth inhibition in assay [5] (setting [7]) was 25%; in assay [5] (setting [8]), 58%; in assay [5] (at 50.0 µM), 73% (active).

Regarding `CC(=O)N1C(c2[nH]c3ccccc3c2-c2ccccc2)CCN1c1ccccc1` (stereo unspecified), the growth inhibition is -12% in assay [6] (setting [7]); 74% (active) in assay [6] (setting [8]); 64.1% in assay [6] (at 50.0 µM); -2% in assay [1] (setting [7]); 51% in assay [1] (setting [8]); 54.7% in assay [1] (at 50.0 µM). Further, the growth inhibition is 14% in assay [2] (setting [7]); 87% (active) in assay [2] (setting [8]); 83.2% (active) in assay [2] (at 50.0 µM); -5% in assay [4] (setting [7]); 87% (active) in assay [4] (setting [8]); 63.2% in assay [4] (at 50.0 µM). The growth inhibition was -9% in assay [5] (setting [7]), 83% (active) in assay [5] (setting [8]) and 71% (active) in assay [5] (at 50.0 µM).

On to `CCCN(CCC)C(=O)CCC(C)=O`, for which the growth inhibition in assay [6] (setting [7]) is 0%; in assay [6] (setting [8]), -3%; in assay [6] (at 50.0 µM), -13.8%; in assay [1] (setting [7]), 1%; in assay [1] (setting [8]), 2%; in assay [1] (at 50.0 µM), -7.5%. The growth inhibition in assay [3] (setting [7]) is -7%; in assay [3] (setting [8]), 3%; in assay [3] (at 50.0 µM), 41.5%; in assay [4] (setting [7]), -1%; in assay [4] (setting [8]) it was -3%; in assay [4] (at 50.0 µM), -18.4%. For the same compound, the growth inhibition in assay [5] (setting [7]) was 1%; in assay [5] (setting [8]), -3%; in assay [5] (at 50.0 µM) it was 17.1%.

In the case of `C/C(O)=C(/C=N\C(=S)Nc1ccc(Cl)c(Cl)c1)C(=O)Nc1ccccc1C`, the growth inhibition in assay [1] (setting [7]) was -6%; in assay [1] (setting [8]), 26%; in assay [1] (at 50.0 µM), 39.6%; in assay [2] (setting [7]), 1%; in assay [2] (setting [8]), 22%; in assay [2] (at 50.0 µM), 73.5% (active). Besides, the growth inhibition in assay [3] (setting [7]) was -7%; in assay [3] (setting [8]) it was 34%; in assay [3] (at 50.0 µM), -10.2%; in assay [4] (setting [7]), -15%; in assay [4] (setting [8]), 13%; in assay [4] (at 50.0 µM), 51.6%. The growth inhibition in assay [5] (setting [7]) was 11%; in assay [5] (setting [8]) it was 22%; in assay [5] (at 50.0 µM), 57.7%.

Regarding `CCOP(=O)(OCC)C(=C1C=C(C(C)(C)C)C(=O)C(C(C)(C)C)=C1)P(=O)(OCC)OCC`, the growth inhibition is 2% in assay [6] (setting [7]); 97% (active) in assay [6] (setting [8]); 98.2% (active) in assay [6] (at 50.0 µM); -15% in assay [1] (setting [7]); 99% (active) in assay [1] (setting [8]); 96.8% (active) in assay [1] (at 50.0 µM). The growth inhibition in assay [3] (setting [7]) was -4%; in assay [3] (setting [8]), 99% (active); in assay [3] (at 50.0 µM) it was 97.2% (active); in assay [4] (setting [7]), 5%; in assay [4] (setting [8]), 99% (active); in assay [4] (at 50.0 µM), 97.2% (active). Moreover, the results for the growth inhibition in assay [5] (setting [7]), in assay [5] (setting [8]) and in assay [5] (at 50.0 µM) were -12%, 98% (active) and 96.8% (active), respectively.
